Laboratory results published in PubChem BioAssay AID1903 (Southern Research Specialized Biocontainment Screening …, 2009).
Screen size: about 310,000 compounds; about 1,200 (0.39%) were called active. The rule behind the calls is not given here. Not all results are given here. Results with a measured potency or affinity are listed apart.

Biological target: Large T antigen (Simian virus 40) (UniProt P03070)
Experiment: SV40 large T antigen inhibitors, biochemical (AID 1903)
Settings: SV40 large T antigen ATPase/helicase inhibition assay; at 20 µM; hits give high values

Chain of Large T antigen (Simian virus 40) (P03070 whole entry, looked up): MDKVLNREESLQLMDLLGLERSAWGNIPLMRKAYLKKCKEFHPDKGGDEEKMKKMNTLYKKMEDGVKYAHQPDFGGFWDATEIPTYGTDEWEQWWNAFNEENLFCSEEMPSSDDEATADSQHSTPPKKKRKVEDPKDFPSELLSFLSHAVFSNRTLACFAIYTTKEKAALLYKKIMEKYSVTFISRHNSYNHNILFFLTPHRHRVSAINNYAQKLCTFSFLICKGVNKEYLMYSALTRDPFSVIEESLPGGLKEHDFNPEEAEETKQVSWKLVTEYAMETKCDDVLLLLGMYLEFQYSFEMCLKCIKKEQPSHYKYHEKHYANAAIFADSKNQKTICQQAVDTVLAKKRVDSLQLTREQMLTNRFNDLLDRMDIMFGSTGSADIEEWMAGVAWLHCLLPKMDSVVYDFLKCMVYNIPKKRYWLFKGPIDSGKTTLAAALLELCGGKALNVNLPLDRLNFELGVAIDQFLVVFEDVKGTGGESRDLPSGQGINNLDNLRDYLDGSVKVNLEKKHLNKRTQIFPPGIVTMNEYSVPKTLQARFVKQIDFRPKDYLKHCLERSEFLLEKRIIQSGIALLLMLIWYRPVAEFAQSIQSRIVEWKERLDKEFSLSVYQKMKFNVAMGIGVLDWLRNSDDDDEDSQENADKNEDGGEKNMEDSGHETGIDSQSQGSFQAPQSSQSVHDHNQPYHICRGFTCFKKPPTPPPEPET

inhibition, inactive:
COc1cccc(-c2ccc(NC(=O)C3CCCN(Cc4cnc(C)n4C)C3)cc2)c1 (stereo not drawn) 12.9%
Nc1nc(-c2ccccc2)c(-c2ccccc2)s1 22%
Nc1nc(-c2ccccc2)c(-c2ccc([N+](=O)[O-])cc2)s1 2.8%
O=C(Nc1cccc(S(=O)(=O)N2CCCC2)c1)c1cccnc1 8.88%
CCn1c(C)nc2cc(C(=O)NNC(=S)NC(=O)c3ccccc3)ccc21 22.4%
COc1ccc(C(=O)Nc2ccc(NC(=O)C3CC3)cn2)cc1 10.7%
CC(C)N1C(=O)S/C(=C/c2ccc(Sc3nc4ccccc4[nH]3)o2)C1=O 7.29%
N#C/C(=C\c1ccc(Sc2nc3ccccc3[nH]2)o1)c1ccccc1 13%
N#C/C(=C/c1ccc(Sc2nc3ccccc3[nH]2)o1)c1cccc(F)c1 0.21%
C=CCN1C(=O)S/C(=C/c2ccc(Sc3nc4ccccc4[nH]3)o2)C1=O 6.66%
N#C/C(=C/c1ccc(Sc2nc3ccccc3[nH]2)o1)c1cccc(Br)c1 -8.47%
CCN1C(=O)S/C(=C/c2ccc(Sc3nc4ccccc4[nH]3)o2)C1=O 10.6%
O=C(NCc1ccco1)/C(=C/c1ccc(F)cc1)NC(=O)c1ccccc1 5.2%
O=C(O)CC1(CC(=O)Nc2ccc3ccccc3n2)CCCCC1 10.8%
Cc1cccc(N=C2N=C(N)c3ccccc32)c1 0.797%
COc1ccc(-c2nc3ccccn3c2NC2CCCCC2)cc1SC1CCCCC1 9.08%
COc1ccc(-c2cn(Cc3ccc(C)cc3)nn2)cc1 5.41%
COCCOC(=O)C1=C(C)NC(=O)NC1c1cn(-c2ccccc2)nc1-c1cccs1 (stereo not drawn) 8.59%
Cc1cccc(Oc2ccccc2N)c1 -2.44%
CC(=O)Nc1ccc(NC(=O)Oc2ccccc2)cc1 16.2%
O=C(Nc1ccc(N2CCN(c3ccc(O)cc3)CC2)cc1)Oc1ccccc1 16.3%
O=C(CC1C(=O)NCCN1CC(c1ccccc1)c1ccccc1)NC1CC1 (stereo not drawn) 3.88%
OCC1(CCCc2ccccc2)CCN(C2CCC2)CC1 4.13%
O=C(COC(=O)C1=COCCO1)NCc1ccc(F)cc1 17.7%
Cc1ccccc1OCCC(=O)Nc1ccc(F)c(Cl)c1 7.2%
CCCCCCCCC1=NCCc2c1[nH]c1ccccc21 7.25%
Cc1cc(=O)[nH]c2cc(O)ccc12 12.9%
COc1cccc(C=Nc2ccccc2C(=O)Nc2ccccc2)c1O 1.08%
Nc1cc(-c2ccc(Cl)cc2)nn1S(=O)(=O)c1ccccc1 0.87%
COc1cc(/C=C(\C#N)C(=O)Nc2cccc3ncccc23)ccc1O 3.35%
N#C/C(=C\c1ccc(O)c(Br)c1)C(=O)NCc1ccccc1 12.1%
COc1ccc(/C=C(\C#N)C(=O)NCc2ccccc2)cc1O 8.17%
N#C/C(=C/c1ccc(N2CCCCC2)o1)C(=O)Nc1ccc(Cl)cc1 22.3%
CCc1ccc(NC(=O)/C(C#N)=C\c2ccc(OC)c(C(=O)O)c2)cc1 1.43%
N#C/C(=C/c1ccc(N2CCOCC2)o1)C(=O)Nc1ccccc1 8.94%
COc1ccc(/C=C(\C#N)C(=O)Nc2cccc3ncccc23)cc1OC 6.66%
COc1ccc(/C=C(/C#N)C(=O)Nc2ccccc2C)cc1C(=O)O 9.24%
CCOP(=O)(O)c1ccccc1OCCOCCOc1ccccc1P(=O)(O)OCC -4.92%
COc1ccc(Cl)cc1Nc1nc(-c2sc(NC(=O)c3ccccc3)nc2C)cs1 2.67%
CCOC(=O)Cn1c(=NC(=O)C(C)C)sc2c(C)cc(C)cc21 14%
CCCc1nnc(NC(=O)CCC(=O)N2CCCCC2CC)s1 (stereo not drawn) 6.09%
N#C/C(=C\c1ccc(O)c(O)c1)C(=O)NCCCc1ccccc1 37.7%
O=C1NC(=S)N/C1=C\c1ccccc1OCc1ccc(C(=O)O)cc1 11.5%
CC(NC(=O)/C(C#N)=C/c1ccc(C(=O)O)cc1)c1ccccc1 (stereo not drawn) 2.43%
COc1ccc(/C=C(\C#N)C(=O)NC(C)c2ccccc2)cc1O (stereo not drawn) 4.31%
CN1C(=O)S/C(=C\c2ccccc2OCc2ccc(C(=O)O)cc2)C1=O 10.5%
O=C(C(=O)N1CCCc2ccccc21)N1CCCc2ccccc21 -4.81%
COc1cc(/C=C(\C#N)C(=O)NCCc2ccccc2)cc(OC)c1O 23.4%
COc1cc(/C=C(\C#N)C(=O)N2CCc3ccccc32)ccc1O 57%
Cc1nnc(NC(=O)CSc2n[nH]c(-c3ccccc3)n2)s1 -0.77%
O=C(CC(C(=O)N1CCc2ccccc21)n1ccnc1)NCC1CCCO1 (stereo not drawn) 2.93%
COc1ccccc1N(C)S(=O)(=O)c1ccc(C(=O)OCC(=O)NCC(F)(F)F)cc1 21.8%
COc1ccc(OCCCC(=O)OCC(=O)NNC(=O)c2ccc([N+](=O)[O-])cc2)cc1 11.8%
COc1ccc2c(=O)c(N3C(=O)c4ccccc4C3=O)c(C)oc2c1 0.21%
COc1ccc(C)cc1NC(=O)Nc1ccc2c(c1)CCC2 -11.4%
COC(=O)c1ccc(COc2ccccc2/C=C(\C#N)C(=O)Nc2ccc(C)cc2)cc1 3.16%
COc1cc(/C=C(/C#N)C(=O)Nc2ccccc2)c(Br)cc1OCc1ccc(C(=O)O)cc1 12.2%
N#C/C(=C/c1ccc(O)c([N+](=O)[O-])c1)C(=O)Nc1ccccc1 6.93%
N#C/C(=C/c1ccc(C(=O)O)cc1)C(=O)Nc1ccccc1 2.52%
CCOC(=O)Cc1csc(NC(=O)CCCN2C(=O)c3ccccc3C2=O)n1 1.05%
Cc1[nH]c2ccccc2c1C(Nc1nccs1)c1ccncc1 (stereo not drawn) 0.2%
CCOc1ccc(NC(=O)CCn2c(=O)[nH]c3ccsc3c2=O)cc1 9.67%
Cc1ccc(S(=O)(=O)N(C)C)cc1NC(=O)CSc1nc2ccccc2c(=O)n1CC1CCCO1 (stereo not drawn) 23.7%
O=C(Nc1ncccn1)C1=C(O)c2ccccc2S(=O)(=O)N1Cc1ccccc1 2.54%
Cc1cc(Cl)c(S(=O)(=O)NC2CCCCC2)cc1OCC(=O)Nc1nncs1 1.03%
Cc1ccccc1NC(=O)CCNS(=O)(=O)c1ccc2c(c1)CCC(=O)N2 5.35%
Cc1ccc(NC(=O)CCNS(=O)(=O)c2ccc3c(c2)CCC(=O)N3)c(Br)c1 3.77%
CC(C)(C)n1nc2c(c1NC(=O)Cc1cccc3ccccc13)CS(=O)(=O)C2 2.22%
Brc1cccc(Cn2c(-c3cncs3)nc3ccccc32)c1 12%
CC(=O)c1cccc(NC(=O)COC(=O)COc2ccccc2C)c1 2.51%
CC(C)c1cc2cc3ccc(=O)oc3cc2o1 4.47%
COc1cc2ccc(=O)oc2cc1O 2.12%
O=C1CCCc2[nH]nc(-c3cccnc3)c21 12%
Cc1c(Br)c(=O)oc2c(Br)c(O)ccc12 23.7%
Cc1c(C)c2cc(Cl)c(O)c(CN(C)C)c2oc1=O 6.8%
C/C(=N\N=C\c1ccccc1F)c1nnn(-c2nonc2N)c1C -1.72%
O=C(NCc1ccc(Cl)cc1)c1cnn2ccccc12 3.57%
O=C(Nc1ccc(Nc2ccccc2)cc1)c1ccccc1 16.9%
O=C(Nc1ccccc1)N1CCOCC1 12.8%
CC(=O)Nc1ccc(Nc2ccccc2)cc1 23.7%
O=C(Nc1ccc(F)cc1)N1CCOCC1 0.68%
O=C(O)C1CCCCC1C(=O)Nc1ccccc1Nc1ccccc1 (stereo not drawn) 20.9%
O=C(Nc1ccccc1)Nc1ccc(Nc2ccccc2)cc1 25.8%
CCC(=O)Nc1ccc(Nc2ccccc2)cc1 33.2%
O=C(O)C1CCCCC1C(=O)Nc1ccc(-c2ccccc2)cc1 (stereo not drawn) -3.79%
CC(=O)COc1ccc2c(c1C)O/C(=C\c1ccco1)C2=O 35.5%
CCN1C(=O)CC(c2ccc(OC(C)C)cc2)C1=O (stereo not drawn) -0.45%
CC[C@H](C)[C@H](NC(N)=O)C(=O)Nc1ccc(NC(C)=O)cc1 9.4%
CCOC(=O)c1cnc(N)nc1C(F)(F)F -4.94%
O=C(COC(=O)c1ccc2c(c1)OCCO2)Nc1cc(S(=O)(=O)N2CCOCC2)ccc1Cl 12.3%
COCCn1c(N2CCCC2)nc2c1c(=O)[nH]c(=O)n2C 5.19%
Cc1ccc(-c2nnc(CCC(=O)N(C)Cc3nccs3)o2)s1 -8.55%
Nc1cccc(S(=O)(=O)c2ccc(N)c(N)c2)c1 25.5%
Nc1ccc(S(=O)(=O)c2ccc(N)c(N)c2)cc1 20.9%
O=C(c1cnn2c(C(F)F)cc(-c3ccccc3)nc12)N1CCCCC1c1cccnc1 (stereo not drawn) 1.99%
COc1ccc(NC(=O)c2ccc3c(c2)NC(=O)CO3)cc1OC -1.26%
Cc1ccccc1S(=O)(=O)Cc1ccc(C(=O)NC2CC2)o1 11.4%
COc1cc(/C=C2\C(=N)N3N=C(S(C)(=O)=O)SC3=NC2=O)ccc1OS(=O)(=O)c1ccccc1 26.3%
CCC1=NN2C(=N)/C(=C/c3ccc(OS(=O)(=O)c4ccc(C)cc4)c(OC)c3)C(=O)N=C2S1 15.3%
CCOc1cc(/C=C2/C(=N)N3N=C(CC)SC3=NC2=O)ccc1OC(=O)c1ccco1 1.88%
COc1cc(/C=C2/C(=N)N3N=C(C)SC3=NC2=O)ccc1OS(=O)(=O)c1ccc(C)cc1 3.08%
CCC1=NN2C(=N)/C(=C\c3ccc(OCCOc4ccccc4)c(OC)c3)C(=O)N=C2S1 10.4%
COc1cc(/C=C2\SC(c3ccc(C)cc3)=NC2=O)ccc1O 23.4%
